Measurements reported in PubChem BioAssay (NCATS).
Inconclusive results are not listed. Activity calls are given as the source filed them. Unless noted, the call rests on the fitted dose curve; in most records, active means well fitted activation curve with a large enough effect in the main read-out, with a control signal flat (not every such curve was filed as active); inconclusive means small, poorly fitted or top-dose-only effect, or effect the other way, or a change in a side signal; inactive means flat fitted curve, though single readings scatter.

Each compound was assayed against 3',5'-cyclic-AMP phosphodiesterase 4B (Homo sapiens) (UniProt Q07343) (assay: qHTS Assay for Inhibitors of PDE-IV (AID 607; further: % of control where 0% means no effect)). Settings: HEK293 ACTOne CNG channel cells, membrane potential fluorescence; series mostly up to 22.9 µM; activation (PDE inhibition): at the top concentration.
Summary of the method: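 Live HEK293 cells with a modified cyclic nucleotide-gated (CNG) channel report intracellular cAMP via membrane-potential dye fluorescence (ex 535/em 590 nm). Endogenous PDE-IV was targeted. Compounds were tested at up to 22.9 uM final; RO 20-1724 100 uM served as control.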

Sequence of 3',5'-cyclic-AMP phosphodiesterase 4B (Homo sapiens) (Q07343 whole entry, looked up): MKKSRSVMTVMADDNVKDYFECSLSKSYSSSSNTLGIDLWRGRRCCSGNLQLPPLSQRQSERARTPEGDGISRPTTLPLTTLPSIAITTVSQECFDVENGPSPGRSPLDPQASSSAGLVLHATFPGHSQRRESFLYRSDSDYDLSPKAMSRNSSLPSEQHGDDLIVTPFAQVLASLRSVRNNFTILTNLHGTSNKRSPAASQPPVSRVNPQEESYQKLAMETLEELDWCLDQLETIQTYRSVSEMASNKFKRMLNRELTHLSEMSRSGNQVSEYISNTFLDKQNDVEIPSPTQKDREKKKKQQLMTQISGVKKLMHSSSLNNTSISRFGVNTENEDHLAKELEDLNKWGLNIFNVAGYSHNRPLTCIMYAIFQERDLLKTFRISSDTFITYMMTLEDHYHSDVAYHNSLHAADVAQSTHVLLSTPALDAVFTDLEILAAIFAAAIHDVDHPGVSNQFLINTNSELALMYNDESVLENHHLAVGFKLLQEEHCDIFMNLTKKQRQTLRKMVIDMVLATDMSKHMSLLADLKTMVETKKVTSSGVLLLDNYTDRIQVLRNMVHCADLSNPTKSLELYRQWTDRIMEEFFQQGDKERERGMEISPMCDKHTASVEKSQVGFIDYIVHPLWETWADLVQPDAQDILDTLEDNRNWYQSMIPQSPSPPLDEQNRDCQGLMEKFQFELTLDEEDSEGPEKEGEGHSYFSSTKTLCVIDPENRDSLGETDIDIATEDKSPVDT

Activation (PDE inhibition), inactive:
C[C@@H](C(=O)O)[C@H]1C[C@]1(C)[C@H](NC(=O)OCc1ccccc1)c1ccccc1 17.3%
CC(C)C[C@@H](CC(=O)N[C@@H](CCC(=O)O)CC(=O)O)NC(=O)[C@@H]1CCCC[C@H]1NC(=O)C[C@H](CCCN)NC(=O)C[C@H](CO)NC(=O)[C@@H]1CNCC[C@H]1N -7.88%
CCCCCCN(C(=O)CCCCCN1C(=O)NC(c2ccc(-c3ccccc3)cc2)C(C(=O)OCc2ccccc2)=C1C)C(C(=O)NCCCC)c1ccc(OCC(=O)OC)c(C(=O)OC)c1 (stereo not given) 6.59%
C[C@@H](C(=O)NCc1ccc(S(C)(=O)=O)cc1)[C@@H]1C[C@@]1(C)[C@@H](NC(=O)OCc1ccccc1)c1ccccc1 5.85%
CCC[C@@H]1C[C@@]1(CCC)C(NC(=O)c1ccco1)c1ccc(Cl)cc1 (stereo not given in full) -4.72%
CCCCCC1=C2CNC(CC(C)C)(C(=O)OC)C=C2C(C)C1=O (stereo not given) 18.6%
COC(=O)[C@@]1(Cc2ccc(OC)cc2)[C@H]2c3cc(C(=O)N4CCCC4)n(Cc4cc(F)cc5c4OCOC5)c3C[C@H]2CN1C(=O)c1ccccc1 10.5%
CC(C)C[C@@H](CC(=O)N[C@H](CC(=O)N[C@@H]1CCCC[C@H]1C(=O)N[C@H](CC(=O)N[C@@H](CCC(=O)O)CC(=O)O)CC(C)C)C(C)C)NC(=O)[C@@H]1CCCC[C@H]1N -6.2%
COC(=O)[C@H]1C[C@@H]1[C@H](NC(=O)c1ccccc1)c1ccccc1 15.8%
CCC/C=C(\CCC)C(NS(=O)(=O)c1ccc(C(F)(F)F)cc1)c1ccc(-c2ccccc2)cc1 (stereo not given) 5.12%
COC(=O)[C@@H]1C[C@H]1[C@@H](NC(=O)c1ccccc1)c1ccccc1 19.8%
O=C(NCc1cc(F)cc2c1OCCO2)[C@H]1C[C@@H]1[C@H](NP(=O)(c1ccccc1)c1ccccc1)c1ccccc1 17.5%
OC1c2ccccc2-c2nc3ccccc3cc21 (stereo not given) 24.5%
CC[C@H]1C2=C3C(CC[C@H]4C(OC)OC[C@](C)([C@@H]34)N(C(=O)OC(C)(C)C)C2)C(CO)C1CO (stereo not given in full) 8.46%
COC(=O)[C@H]1C[C@@H]1[C@H](NC(=O)OCc1ccccc1)c1ccccc1 22.1%
CCCCCC1=C2CNC(Cc3ccccc3)(C(=O)OC)C=C2C(C)C1=O (stereo not given) 16.9%
CC[C@H]1C(=O)OC[C@@H]1Cc1cncn1C -27.3%
CC[C@@H]1OC(=O)[C@@H](C)[C@H](O[C@@H]2C[C@@](C)(OC)[C@@H](O)[C@H](C)O2)[C@H](C)[C@H](O[C@@H]2O[C@@H](C)C[C@@H](N(C)C)[C@H]2O)[C@@](C)(O)C[C@H](C)C(=O)[C@@H](C)[C@H](O)[C@@]1(C)O -0.923%
COC(=O)[C@@]1(Cc2ccc(OC)cc2)[C@H]2c3cc(C(=O)N(C)C)[nH]c3C[C@H]2CN1C(=O)c1ccccc1 26.1%
CC(C)C[C@@H](CC(=O)N[C@H](CC(=O)N[C@@H]1CCNC[C@H]1C(=O)N[C@H](CC(=O)N[C@@H](CCC(=O)O)CC(=O)O)Cc1ccccc1)C(C)C)NC(=O)[C@@H]1CNCC[C@H]1N -1.99%
CC(C)[C@@H](CC(=O)N[C@@H]1CCNC[C@H]1C(=O)N[C@H](CC(=O)N[C@@H](CCC(=O)O)CC(=O)O)Cc1c[nH]c2ccccc12)NC(=O)C[C@H](Cc1ccccc1)NC(=O)[C@@H]1CNCC[C@H]1N -15.2%
CCCC1(C(=O)OC)C=C2C(=C(C)C(=O)C2C)CN1 (stereo not given) -7.56%
C[C@@H](C(=O)Nc1ccc2ccccc2c1)[C@H]1C[C@]1(C)[C@H](NS(=O)(=O)c1ccc2ccccc2c1)c1ccccc1 -1.53%

These compounds were tested against Cytochrome P450 2C9 (Homo sapiens) (UniProt P11712) (assay: qHTS Assay for Inhibitors and Substrates of Cytochrome P450 2C9 (AID 883; active means well fitted inhibition curve with a large enough effect; further: potency means the concentration at half of the fitted maximal effect; nearly all actives have a fitted effect of over 60% in size)). Settings: recombinant CYP2C9, luciferin-H luminescence, 60 min; series mostly up to 57.1 µM; activity change, negative = inhibition: at the top concentration.
Summary of the method: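 Human CYP2C9 (10nM) hydroxylated Luciferin-H (100uM, at its KM) to luciferin in 25mM KPO4. Compound was preincubated 10 min at 37C, then NADPH regeneration started a 60 min reaction at 37C. Luminescence was read after detection reagent, normalized to 57uM sulphaphenazole.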

Sequence of Cytochrome P450 2C9 (Homo sapiens) (P11712 whole entry, looked up): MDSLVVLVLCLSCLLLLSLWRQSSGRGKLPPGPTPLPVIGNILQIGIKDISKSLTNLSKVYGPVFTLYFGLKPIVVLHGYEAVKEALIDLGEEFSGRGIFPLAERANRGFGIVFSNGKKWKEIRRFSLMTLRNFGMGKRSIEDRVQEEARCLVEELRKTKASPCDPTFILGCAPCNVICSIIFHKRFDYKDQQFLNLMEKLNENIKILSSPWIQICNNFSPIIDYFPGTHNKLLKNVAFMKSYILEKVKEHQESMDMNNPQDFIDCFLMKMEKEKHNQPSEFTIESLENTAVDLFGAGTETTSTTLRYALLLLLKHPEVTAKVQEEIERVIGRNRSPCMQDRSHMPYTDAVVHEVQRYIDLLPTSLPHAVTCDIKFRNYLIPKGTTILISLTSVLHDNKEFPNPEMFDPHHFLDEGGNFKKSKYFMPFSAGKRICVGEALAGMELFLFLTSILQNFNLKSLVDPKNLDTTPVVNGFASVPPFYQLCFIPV

Potency, active:
CCC/C=C(\CCC)C(NC(=O)c1cccs1)c1ccc(C(=O)OC)cc1 (stereo not given) 2 µM
COc1ccc2nc3c(cc2c1)Cc1ccccc1-3 6.31 µM
c1ccc2c(c1)Cc1cc3cc4c(cc3nc1-2)OCO4 3.98 µM
C[C@@H](C(=O)Nc1ccc2ccccc2c1)[C@H]1C[C@]1(C)[C@H](NP(=O)(c1ccccc1)c1ccccc1)c1ccccc1 3.16 µM
CCC/C=C(\CCC)C(NS(=O)(=O)c1cccc2cccnc12)c1ccc(-c2ccccc2)cc1 (stereo not given) 2 µM
CCCC[C@@H]1C[C@H]1C(NC(=O)c1cccs1)c1ccc(C(F)(F)F)cc1 (stereo not given in full) 1.58 µM
C[C@@H](C(=O)Nc1ccc2ccccc2c1)[C@@H]1C[C@@]1(C)[C@@H](NC(=O)c1cnccn1)c1ccccc1 0.0631 µM
S=C(Nc1ccccc1)Nc1ccccc1C#Cc1ccccc1 3.98 µM
CCC[C@@H]1C[C@@]1(CCC)C(NS(=O)(=O)c1cccc2cccnc12)c1ccc(Cl)cc1 (stereo not given in full) 7.94 µM
c1ccc2c(c1)Cc1cc3ccccc3nc1-2 10 µM
COC(=O)[C@@]1(Cc2ccc(F)cc2)[C@H]2c3cc(C(=O)N4CCCC4)n(Cc4cccc5ccccc45)c3C[C@H]2CN1C(=O)c1ccccc1 1.58 µM
COC(=O)[C@@H]1C[C@H]1[C@@H](NC(=O)Oc1ccc(F)cc1)c1ccccc1 3.98 µM
CCCC[C@@H]1C[C@H]1C(NC(=O)c1ccccc1)c1ccccc1 (stereo not given in full) 7.94 µM
CCC/C=C(\CCC)C(NS(=O)(=O)c1cccc2cccnc12)c1ccc(C(=O)OC)cc1 (stereo not given) 1.58 µM
COC(=O)[C@@]1(Cc2ccc(F)cc2)[C@H]2c3cc(C(=O)N4CCCC4)n(CCc4ccc(O)c(O)c4)c3C[C@H]2CN1C(=O)c1ccccc1 3.16 µM
CCCC[C@@H]1C[C@H]1C(NC(=O)c1ccco1)c1ccc(C(=O)OC)cc1 (stereo not given in full) 0.794 µM
COC(=O)[C@@]1(Cc2ccccc2)[C@H]2c3cc(C(=O)N4CCCC4)n(Cc4ccc(O)c(OC)c4)c3C[C@H]2CN1C(=O)c1ccccc1 2.51 µM
